Inconclusive results are not listed. Activity calls are given as the source filed them. The call rests on the fitted dose curve; in most records, active means well fitted curve in the direction sought with a large enough effect; inconclusive means small, poorly fitted or top-dose-only effect, or another doubt; inactive means no such curve, though single readings can be large; an effect the other way counts as inactive or inconclusive.
Assays:
[1] = qHTS to identify inhibitors of the type 1 interferon - major histocompatibility complex class I in skeletal muscle: primary screen against the NCATS Pharmaceutical Collection (AID 1347407); conditions: human skeletal muscle cells, IFN-b-induced MHC-I HiBiT luminescence, 24 h; series mostly up to 45.9 µM;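 further: luminescence of HiBiT knocked into endogenous HLA-B as interferon-induced MHC class I level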
Summary of the method: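 Immortalized human myoblasts (C25cl48) with HiBiT knocked into endogenous HLA-B*08:01 were stimulated with 4.0 ng/ml IFN-beta and treated with compounds ([…] top 46 uM) for 24 hrs at 37 C. HiBiT lytic luminescence read.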

[2] = target: Protein phosphatase 1D (Homo sapiens) (UniProt O15297); test: RapidFire Mass Spectrometry qHTS Assay for Modulators of WT P53-Induced Phosphatase 1 (WIP1) (AID 1347424); conditions: WIP1 dephosphorylation of phosphopeptide, RapidFire MS; series mostly up to 63 µM;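 further: amount of dephosphorylated VEPPL-S-QETFS peptide product formed by WIP1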
Chain of Protein phosphatase 1D (Homo sapiens) (O15297 whole entry, looked up): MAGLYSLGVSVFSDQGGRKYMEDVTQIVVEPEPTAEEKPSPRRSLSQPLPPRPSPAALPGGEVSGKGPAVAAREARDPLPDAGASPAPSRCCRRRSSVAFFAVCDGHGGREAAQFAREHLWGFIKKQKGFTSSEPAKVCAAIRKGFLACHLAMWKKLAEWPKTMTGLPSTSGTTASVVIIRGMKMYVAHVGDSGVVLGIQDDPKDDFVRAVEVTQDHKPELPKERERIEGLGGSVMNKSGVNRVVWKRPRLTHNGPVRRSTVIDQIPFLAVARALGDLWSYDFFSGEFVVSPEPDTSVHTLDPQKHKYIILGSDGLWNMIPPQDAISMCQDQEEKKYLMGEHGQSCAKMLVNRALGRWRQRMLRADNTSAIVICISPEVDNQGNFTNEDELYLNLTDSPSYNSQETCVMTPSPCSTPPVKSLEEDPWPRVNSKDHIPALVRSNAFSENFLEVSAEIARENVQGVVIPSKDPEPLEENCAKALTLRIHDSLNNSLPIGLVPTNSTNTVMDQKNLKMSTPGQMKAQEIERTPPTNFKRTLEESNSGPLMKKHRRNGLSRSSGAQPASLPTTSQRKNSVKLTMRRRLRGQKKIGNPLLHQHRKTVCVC
Summary of the method: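 10 nM WIP1 + cpd, 1 h RT; + 2 uM VEPPL-pS-QETFS, 5 min RT; stop 0.5% formic acid; labelled product standard 1 uM; RapidFire MS. Buffer 50 mM Tris pH 7.5, 30 mM MgCl2, 1 mM TCEP.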

[3] = target: Protein phosphatase 1D (Homo sapiens) (UniProt O15297); test: Rhodamine-PBP qHTS Assay for Modulators of WT P53-Induced Phosphatase 1 (WIP1) (AID 1347425); conditions: recombinant WIP1, Rhodamine-PBP phosphate fluorescence, real-time; series mostly up to 57.5 µM
Summary of the method: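 The read-out is the change in Rhodamine-PBP fluorescence (f1 - f0, ex 525/em 598 nm) as Pi is released, read each minute for 11 min. Final reaction: 5 nM WIP1, 10 uM phosphopeptide VEPPL-pS-QETFS, 10 uM Rh-PBP, 50 mM Tris-HCl pH 7.5, 30 mM MgCl2. Compound was preincubated with enzyme for 1 hour at room temperature.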

[4] = Primary qHTS for inhibitors of La Crosse Virus (LACV) - induced cell death in SH-SY5Y cells (AID 1508616); conditions: SH-SY5Y LACV cytopathicity rescue, ATP luminescence, 6 d; series mostly up to 4.29 µM;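 further: top concentration of the series differs between compounds; higher means more rescue of cells from virus-induced death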
Summary of the method: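 Readout was luminescence from ATPLite 1step added after a 6-day LACV infection (0.01 MOI) of SH-SY5Y cells that had received pin-transferred compound 24 hr after seeding.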

Measured: Potency

OC(C#CCN1CCCC1)(c1ccccc1)c1ccccc1
inactive: all assays above

CCOC(=O)Nc1ccc2c(c1)N(C(=O)CCN1CCOCC1)c1ccccc1S2
inactive: all assays above

CC(=O)Nc1ccc(OCC(O)CNC(C)C)cc1 (configuration not stated)
inactive: all assays above

CCOc1ccccc1C(N)=O
inactive: all assays above

CC(C)[N+](C)(C)CC(O)COc1cccc2ccccc12 (configuration not stated)
inactive: all assays above

CCC1NC(=O)c2cc(S(N)(=O)=O)c(Cl)cc2N1 (configuration not stated)
inactive: all assays above

c1ccc(-c2nc[nH]c2-c2ccccc2)cc1
inactive: all assays above

CC(C)Cn1cnc2c1c(=O)n(C)c(=O)n2C
inactive: all assays above

CN1CCN(c2cc3c(cc2F)c(=O)c(C(=O)O)cn3-c2ccc(F)cc2)CC1
inactive: all assays above

O=C(O)CCc1nc2ccccc2[nH]1
inactive: all assays above

CCCCC(CC)CN1CN(CC(CC)CCCC)CC(C)(N)C1 (configuration not stated)
inactive: all assays above

CC(C)n1c(/C=C/[C@@H](O)C[C@@H](O)CC(=O)O)c(-c2ccc(F)cc2)c2ccccc21
inactive: all assays above

CO[C@H]1C=CO[C@@]2(C)Oc3c(C)c(O)c4c(O)c(c(/C=N/N5CCN(C)CC5)c(O)c4c3C2=O)NC(=O)/C(C)=C\C=C[C@H](C)[C@H](O)[C@@H](C)[C@@H](O)[C@@H](C)[C@H](OC(C)=O)[C@@H]1C
inactive: all assays above
